# The supplement of paper PMC8728848
# Many of the other results were omitted from the sample, so the strongest signals are more common in it than they were.
# How the values were obtained:
# Assay in all cases: glycan array binding signal (z-score within array); higher = stronger binding
# Settings in all cases: glycan notation: IUPAC condensed, linker removed
# [1] = target: Fuc(a1-2)Gal(b1-3)GlcNAc6S
# Procedure, shortened: (§1)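 Arrays were curated from the Consortium for Functional Glycomics database, 3228 in total, and kept only where the protein sequence was available. Binding is expressed as a within-array Z-score. This score was averaged across arrays of the same protein sequence at different concentrations or buffers and across linkers, and negative values can be read as non-binding.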
# [2] = target: Fuc(a1-2)Gal(b1-3)[Fuc(a1-4)]GlcNAc(b1-2)Man(a1-3)[Fuc(a1-2)Gal(b1-3)[Fuc(a1-4)]GlcNAc(b1-2)Man(a1-3)]Man(b1-4)GlcNAc(b1-4)GlcNAc
# Procedure, shortened: as §1
# [3] = target: Fuc(a1-2)Gal(b1-4)[Fuc(a1-3)]GlcNAc(b1-3)GalNAc
# Procedure, shortened: as §1
# [4] = target: Fuc(a1-2)[Gal(a1-3)]Gal(b1-3)GlcNAc(b1-2)Man(a1-3)[Fuc(a1-2)[Gal(a1-3)]Gal(b1-3)GlcNAc(b1-2)Man(a1-6)]Man(b1-4)GlcNAc(b1-4)[Fuc(a1-6)]GlcNAc
# Procedure, shortened: as §1
# [5] = target: Fuc(a1-2)[Gal(a1-3)]Gal(b1-4)GlcNAc
# Procedure, shortened: as §1
# [6] = target: Fuc(a1-2)[GalNAc(a1-3)]Gal(b1-3)GlcNAc(b1-2)Man(a1-3)[Fuc(a1-2)[GalNAc(a1-3)]Gal(b1-3)GlcNAc(b1-2)Man(a1-6)]Man(b1-4)GlcNAc(b1-4)[Fuc(a1-6)]GlcNAc
# Procedure, shortened: as §1
# [7] = target: Fuc(a1-2)[GalNAc(a1-3)]Gal(b1-4)GlcNAc(b1-2)Man(a1-3)[Fuc(a1-2)[GalNAc(a1-3)]Gal(b1-4)GlcNAc(b1-2)Man(a1-6)]Man(b1-4)GlcNAc(b1-4)GlcNAc
# Procedure, shortened: as §1
# [8] = target: Fuc(a1-2)[GalNAc(a1-3)]Gal(b1-4)[Fuc(a1-3)]GlcNAc
# Procedure, shortened: as §1
# [9] = target: Fuc(a1-3)[Gal(b1-4)]GlcNAc(b1-2)Man
# Procedure, shortened: as §1
# [10] = target: Fuc(a1-3)[Gal(b1-4)]GlcNAc(b1-6)[Gal(b1-3)GlcNAc(b1-3)]Gal(b1-4)Glc
# Procedure, shortened: as §1
# [11] = target: Gal(a1-3)Gal(b1-3)GlcNAc(b1-2)Man(a1-3)[Gal(a1-3)Gal(b1-3)GlcNAc(b1-2)Man(a1-6)]Man(b1-4)GlcNAc(b1-4)GlcNAc
# Procedure, shortened: as §1
# [12] = target: Gal(b1-3)GlcNAc(b1-2)Man(a1-3)[Gal(b1-3)GlcNAc(b1-2)Man(a1-6)]Man(b1-4)GlcNAc(b1-4)[Fuc(a1-6)]GlcNAc
# Procedure, shortened: as §1
# [13] = target: Gal(b1-3)GlcNAc(b1-3)Gal(b1-4)GlcNAc(b1-2)Man(a1-3)[Gal(b1-3)GlcNAc(b1-3)Gal(b1-4)GlcNAc(b1-2)Man(a1-6)]Man(b1-4)GlcNAc(b1-4)GlcNAc
# Procedure, shortened: as §1
# [14] = target: Gal(b1-3)GlcNAc(b1-6)[Gal(b1-3)]GalNAc
# Procedure, shortened: as §1
# [15] = target: Gal(b1-3)[Neu5Ac(a2-6)]GalNAc
# Procedure, shortened: as §1
# [16] = target: Gal(b1-4)Glc6S
# Procedure, shortened: as §1
# [17] = target: Gal(b1-4)GlcNAc(b1-2)[Gal(b1-4)GlcNAc(b1-4)]Man(a1-3)[Gal(b1-4)GlcNAc(b1-2)[Gal(b1-4)GlcNAc(b1-6)]Man(a1-6)]Man(b1-4)GlcNAc(b1-4)GlcNAc
# Procedure, shortened: as §1
# [18] = target: Gal(b1-4)GlcNAc(b1-2)[Gal(b1-4)GlcNAc(b1-6)]Man(a1-6)[Gal(b1-4)GlcNAc(b1-2)Man(a1-3)]Man(b1-4)GlcNAc(b1-4)[Fuc(a1-6)]GlcNAc
# Procedure, shortened: as §1
# [19] = target: Gal(b1-4)GlcNAc(b1-3)Gal(b1-4)GlcNAc(b1-2)Man(a1-3)[Gal(b1-4)GlcNAc(b1-3)Gal(b1-4)GlcNAc(b1-2)Man(a1-6)]Man(b1-4)GlcNAc(b1-4)GlcNAc
# Procedure, shortened: as §1
# [20] = target: Gal(b1-4)GlcNAc(b1-3)Gal(b1-4)GlcNAc(b1-3)Gal(b1-4)GlcNAc(b1-2)Man(a1-3)[Gal(b1-4)GlcNAc(b1-3)Gal(b1-4)GlcNAc(b1-3)Gal(b1-4)GlcNAc(b1-2)Man(a1-6)]Man(b1-4)GlcNAc(b1-4)GlcNAc
# Procedure, shortened: as §1
# [21] = target: Gal(b1-4)GlcNAc(b1-3)Gal(b1-4)GlcNAc(b1-3)Gal(b1-4)GlcNAc(b1-2)Man(a1-3)[Gal(b1-4)GlcNAc(b1-3)Gal(b1-4)GlcNAc(b1-3)Gal(b1-4)GlcNAc(b1-2)Man(a1-6)]Man(b1-4)GlcNAc(b1-4)[Fuc(a1-6)]GlcNAc
# Procedure, shortened: as §1
# [22] = target: Gal(b1-4)GlcNAc(b1-3)Gal(b1-4)GlcNAc(b1-3)Gal(b1-4)GlcNAc(b1-3)Gal(b1-4)GlcNAc(b1-2)Man(a1-3)[Gal(b1-4)GlcNAc(b1-3)Gal(b1-4)GlcNAc(b1-3)Gal(b1-4)GlcNAc(b1-3)Gal(b1-4)GlcNAc(b1-2)Man(a1-6)]Man(b1-4)GlcNAc(b1-4)[Fuc(a1-6)]GlcNAc
# Procedure, shortened: as §1
# [23] = target: Gal(b1-4)GlcNAc(b1-3)Gal(b1-4)GlcNAc(b1-3)Gal(b1-4)GlcNAc(b1-3)Gal(b1-4)GlcNAc(b1-3)Gal(b1-4)GlcNAc(b1-2)Man(a1-3)[Gal(b1-4)GlcNAc(b1-3)Gal(b1-4)GlcNAc(b1-3)Gal(b1-4)GlcNAc(b1-3)Gal(b1-4)GlcNAc(b1-3)Gal(b1-4)GlcNAc(b1-2)Man(a1-6)]Man(b1-4)GlcNAc(b1-4)[Fuc(a1-6)]GlcNAc
# Procedure, shortened: as §1
# [24] = target: Gal(b1-4)GlcNAc(b1-3)Gal(b1-4)GlcNAc(b1-3)[Gal(b1-4)GlcNAc(b1-3)Gal(b1-4)GlcNAc(b1-6)]GalNAc
# Procedure, shortened: as §1
binder,measurement,setting,value
rCnSL-proB (Clitocybe nebularis) (protein) PTFSPIFALLAFLPFGTLASLLPQTQLVFRINPNLPGPNDVFVGYRGTNNVVGAIYERDGIKDTPMNNGADAELGPGSYITDDLFTAQIFASGSAGNNPGTTATVCKIYADGVQWRGAPKGYLPVLYFGNGQAAEQTRQTYLQGLDIPGTAIRFANLAKTPNQGPTAPRQMVVPSGGLQTLLKASCFPANHAALPQVLSYFNVRAALPPGWNIRTGPEFPNWTN,glycan array binding signal (z-score),[1],-0.282
same,glycan array binding signal (z-score),[2],3.69
same,glycan array binding signal (z-score),[3],0.251
same,glycan array binding signal (z-score),[4],0.259
same,glycan array binding signal (z-score),[5],-0.77
same,glycan array binding signal (z-score),[6],3.9
same,glycan array binding signal (z-score),[7],-0.08
same,glycan array binding signal (z-score),[8],-0.654
same,glycan array binding signal (z-score),[9],-0.565
same,glycan array binding signal (z-score),[10],-0.826
same,glycan array binding signal (z-score),[11],-0.093
same,glycan array binding signal (z-score),[12],-0.42
same,glycan array binding signal (z-score),[13],3.58
same,glycan array binding signal (z-score),[14],-0.511
same,glycan array binding signal (z-score),[15],0.089
same,glycan array binding signal (z-score),[16],-0.06
same,glycan array binding signal (z-score),[17],3.51
same,glycan array binding signal (z-score),[18],4.49
same,glycan array binding signal (z-score),[19],6.35
same,glycan array binding signal (z-score),[20],4.18
same,glycan array binding signal (z-score),[21],1.76
same,glycan array binding signal (z-score),[22],2.28
same,glycan array binding signal (z-score),[23],0.375
same,glycan array binding signal (z-score),[24],4.08
